AC50 data for 5 compounds are collected here from PubChem BioAssay AID493243 (Broad Institute, 2011).

Active and inactive are the calls of the source. The rule behind the calls is not given here.

As usually defined, the AC50 is the concentration at which the activity in the assay is half-maximal.

This experiment is described as follows: compounds quenching green fluorescent protein signal – biochemical, plate reader, dry powder, artefact control, dose response (AID 493243). The conditions noted are these: GFP fluorescence counter-screen; series mostly up to 35 µM. On the technique in general: The purpose of a counterscreen is to sort out artefacts and off-target activity.
On to `Cc1ccccc1-n1ncc2c([N+](=O)[O-])cc([N+](=O)[O-])cc21`, for which the AC50 was 9.4 µM (active).

Turning to `Cn1nc(-c2ccccn2)nc2c(=O)n(C)c(=O)nc1-2`, the AC50 is 0.752 µM (active).

As for `Cc1oc2c(c1C(=O)NCc1cccnc1)C(=O)c1ccccc1C2=O`, the AC50 was 3.57 µM (active).

`Nc1cn(-c2ccccc2)nc1-c1ccc(F)cc1`: the AC50 result was “inactive”.

Take `Cc1oc2c(c1C(=O)NCc1ccccn1)C(=O)c1ccccc1C2=O`: the AC50 was 1.04 µM (active).
